The values below come from the antibiotic and cytotoxicity screens of Wong et al. (2023).

Molecules are shown by their SMILES. In all, about 39,000 compounds went through this assay and about 3,300 (8.5%) were called active. Shown is part of a subset that was picked to be rich in actives.

This test deals with HepG2. As to the kind of experiment: cytotoxicity call (relative viability < 0.9). The conditions noted are these: 10 µM.
`C[C@H](O)C#Cc1ccc2c(c1)O[C@H](CN(C)C(=O)c1ccccc1)[C@H](C)CN([C@@H](C)CO)S2(=O)=O`: the cytotoxicity call is “inactive”. In the case of `COc1ccc(NC(=O)Nc2cccc3c2O[C@@H](CN(C)S(C)(=O)=O)[C@H](C)CN([C@H](C)CO)C3=O)cc1`, the cytotoxicity call is “inactive”. On to `NC[C@@](O)(CS(=O)(=O)O)c1ccc(Cl)cc1`, for which the cytotoxicity call was “inactive”. With `C[C@@H]1CN([C@@H](C)CO)C(=O)c2ccccc2-c2ccccc2CO[C@@H]1CN(C)C(=O)Nc1ccccc1C(F)(F)F`, the cytotoxicity call is “active”.

On to `C[C@H]1CCCCO[C@@H](CN(C)Cc2ccncc2)[C@@H](C)CN([C@@H](C)CO)C(=O)c2cc(NC(=O)CCC(F)(F)F)ccc2O1`, for which the cytotoxicity call is “inactive”. Turning to `Cc1noc(C)c1S(=O)(=O)Nc1ccc2c(c1)C(=O)N([C@@H](C)CO)C[C@H](C)[C@@H](CN(C)C(=O)Nc1ccccc1)O2`, the cytotoxicity call was “inactive”. Under `C[C@H]1CN([C@@H](C)CO)C(=O)c2cc(NC(=O)CCCN(C)C)ccc2O[C@@H]1CN(C)Cc1ccc(Oc2ccccc2)cc1` stands “active”; under `COc1ccc(S(=O)(=O)Nc2ccc3c(c2)C(=O)N([C@@H](C)CO)C[C@@H](C)[C@@H](CN(C)C(=O)Nc2ccc(C(F)(F)F)cc2)OCCCC[C@@H](C)O3)cc1`, “active”. As for `C[C@@H]1CN([C@@H](C)CO)C(=O)Cc2cc(NC(=O)Cc3ccccc3)ccc2O[C@@H]1CN(C)Cc1ccc(Oc2ccccc2)cc1`, the cytotoxicity call is “active”. With `Cc1noc(C)c1NC(=O)N(C)C[C@H]1Oc2ccc(NC(=O)Nc3cccc4ccccc34)cc2C(=O)N([C@H](C)CO)C[C@@H]1C`, the cytotoxicity call was “inactive”.

Regarding `Cc1ccc(S(=O)(=O)Nc2ccc3c(c2)C(=O)N([C@H](C)CO)C[C@H](C)[C@@H](CN(C)C(=O)Nc2ccc(C(F)(F)F)cc2)OCCCC[C@@H](C)O3)cc1`, the cytotoxicity call was “inactive”. For `CC1(C)OC(=O)N(CCCC(=O)O)[C@@]1(C)O`, the cytotoxicity call is “inactive”. For the compound `COc1ccc(S(=O)(=O)Nc2ccc3c(c2)CC(=O)N([C@H](C)CO)C[C@@H](C)[C@@H](CN(C)Cc2ccc(-c4ccccc4)cc2)O3)cc1`, the cytotoxicity call is “active”.

For the compound `COc1ccc(S(=O)(=O)N(C)C[C@H]2Oc3ccc(NS(=O)(=O)c4cccs4)cc3C(=O)N([C@@H](C)CO)C[C@H]2C)cc1`, the cytotoxicity call is “inactive”. Take `N[C@@H](COCc1ccccc1)C(=O)O`: the cytotoxicity call is “inactive”. With `CC(C)NC(=O)Nc1ccc2c(c1)CC(=O)N([C@H](C)CO)C[C@H](C)[C@H](CN(C)Cc1ccc(C(=O)O)cc1)O2`, the cytotoxicity call is “inactive”.

For `C[C@@H]1CN([C@@H](C)CO)C(=O)c2cc(NC(=O)Nc3ccccc3)ccc2O[C@@H](C)CCCCO[C@@H]1CN(C)C(=O)Nc1ccccc1`, the cytotoxicity call was “inactive”. Take `O=C(C[C@H]1CC[C@H]2[C@@H](COC[C@H](O)CN2S(=O)(=O)c2ccc(Cl)cc2)O1)N[C@@H]1CCN(Cc2ccccc2)C1`: the cytotoxicity call is “inactive”.

For `O=C(C[C@@H]1CC[C@@H]2[C@H](COC[C@H](O)CN2C(=O)Nc2ccc(Cl)cc2)O1)NCCc1ccncc1`, the cytotoxicity call was “inactive”. Take `c1cn(-c2ccc(-n3ccnc3)nn2)cn1`: the cytotoxicity call was “inactive”.

Take `C[C@H](CO)N1C[C@H](C)[C@H](CN(C)Cc2ccccc2)OCCCC[C@H](C)Oc2ccc(NS(=O)(=O)c3cccs3)cc2C1=O`: the cytotoxicity call is “inactive”. To `C[C@@H]1CN([C@@H](C)CO)C(=O)Cc2cc(NC(=O)Nc3ccc(C(F)(F)F)cc3)ccc2O[C@H]1CN(C)CC1CCCCC1` belongs “active”; to `C/C=C/c1ccc2c(c1)O[C@H](CN(C)Cc1ccc(C(=O)O)cc1)[C@@H](C)CN([C@@H](C)CO)S2(=O)=O`, “inactive”. Consider `O=C(C[C@@H]1CC[C@H]2[C@@H](COC[C@H](O)CN2C(=O)c2ccccn2)O1)NC1CCC1`, for which the cytotoxicity call is “inactive”. For `Cc1noc(C)c1NC(=O)N(C)C[C@H]1OCCCC[C@H](C)Oc2ccc(NS(=O)(=O)c3cccs3)cc2C(=O)N([C@H](C)CO)C[C@@H]1C`, the cytotoxicity call is “inactive”. With `COC(=O)C1=C(C)NC(C)=C(C(=O)OCCCN2CCC(c3ccccc3)(c3ccccc3)CC2)[C@@H]1c1cccc([N+](=O)[O-])c1`, the cytotoxicity call was “active”.

Consider `Cc1ccc(S(=O)(=O)N(C)C[C@@H]2OCCCC[C@H](C)Oc3ccc(NS(=O)(=O)c4ccc(F)cc4)cc3C(=O)N([C@@H](C)CO)C[C@@H]2C)cc1`, for which the cytotoxicity call was “active”. Take `COc1ccc(C(=O)Nc2ccc(CN3C(=O)[C@]4(O[C@H](CCO)[C@@H]([Si](C)(C)F)[C@@H]4C)c4ccccc43)cc2)cc1`: the cytotoxicity call was “inactive”.

Take `C[C@@H]1CN([C@@H](C)CO)C(=O)c2cccc(NC(=O)CCCCCC(=O)Nc3ccccc3N)c2O[C@@H]1CN(C)Cc1ccc(Cl)c(Cl)c1`: the cytotoxicity call was “inactive”. Consider `CC(C)NC(=O)Nc1ccc2c(c1)C(=O)N([C@H](C)CO)C[C@@H](C)[C@@H](CN(C)CC1CCCCC1)OCCCC[C@@H](C)O2`, for which the cytotoxicity call was “inactive”. In the case of `Cc1ccc(S(=O)(=O)Nc2ccc3c(c2)C(=O)N([C@@H](C)CO)C[C@@H](C)[C@@H](CN(C)Cc2ccc(C(F)(F)F)cc2)OCCCC[C@H](C)O3)cc1`, the cytotoxicity call was “inactive”. Regarding `Cc1noc(C)c1S(=O)(=O)N(C)C[C@@H]1OCCCC[C@H](C)Oc2ccc(NC(=O)Nc3ccc(C(F)(F)F)cc3)cc2C(=O)N([C@H](C)CO)C[C@H]1C`, the cytotoxicity call was “inactive”. Turning to `Cc1noc(C)c1NC(=O)Nc1cccc2c1O[C@@H](CN(C)Cc1ccc(C(=O)Nc3ccccc3N)cc1)[C@H](C)CN([C@@H](C)CO)C2=O`, the cytotoxicity call is “inactive”. As to `O=C(C[C@@H]1CC[C@H](NC(=O)CN2CCOCC2)[C@@H](CO)O1)NC1CCC1`, the cytotoxicity call is “inactive”. To `C[C@@H]1CN([C@H](C)CO)C(=O)c2ccccc2-c2ccccc2CO[C@H]1CN(C)C(=O)c1cc(Cl)cc(Cl)c1` belongs “inactive”. Under `Cc1ccc(S(=O)(=O)Nc2ccc3c(c2)C(=O)N([C@@H](C)CO)C[C@H](C)[C@@H](CN(C)Cc2ccc4c(c2)OCO4)OCCCC[C@H](C)O3)cc1` stands “inactive”; under `Cc1ccccc1S(=O)(=O)N1C[C@@H](O)COC[C@@H]2O[C@H](CC(=O)N3CCC(Cc4ccccc4)CC3)CC[C@H]21`, “inactive”. As for `C[C@@H]1CCCCO[C@@H](CN(C)Cc2ccccc2)[C@@H](C)CN([C@H](C)CO)C(=O)c2cc(NC(=O)CCCCCC(=O)Nc3ccccc3N)ccc2O1`, the cytotoxicity call is “inactive”. For `Cc1noc(C)c1S(=O)(=O)N(C)C[C@@H]1OCCCC[C@@H](C)Oc2ccc(N(C)C)cc2C(=O)N([C@H](C)CO)C[C@H]1C`, the cytotoxicity call was “inactive”. To `COc1ccc(CCNC(=O)[C@@]2(Cc3ccccc3I)c3ccccc3C(=O)N(Cc3ccccc3OC)[C@H]2c2ccc(CO)cc2)cc1` belongs “inactive”; to `C[C@H](CO)N1C[C@H](C)[C@@H](CN(C)C(=O)Nc2ccccc2)Oc2ccc(NS(=O)(=O)c3cn(C)cn3)cc2C1=O`, “inactive”.

Turning to `Cc1noc(C)c1S(=O)(=O)Nc1ccc2c(c1)C(=O)N([C@@H](C)CO)C[C@H](C)[C@@H](CN(C)Cc1ccc(C(=O)Nc3ccccc3N)cc1)OCCCC[C@@H](C)O2`, the cytotoxicity call was “inactive”.

Take `CCn1cc(C(=O)O)c(=O)c2ccc(C)nc21`: the cytotoxicity call is “inactive”. For `Cn1nc(C(=O)O)c2ccccc2c1=O`, the cytotoxicity call was “inactive”. Under `C[C@H](CO)N1C[C@H](C)[C@@H](CN(C)C(=O)c2cc(Cl)cc(Cl)c2)OCc2ccccc2-c2c(n(C)c3ccccc23)C1=O` stands “active”; under `C[C@@H]1CCCCO[C@@H](CN(C)Cc2ccc(Cl)c(Cl)c2)[C@@H](C)CN([C@@H](C)CO)C(=O)c2cc(NS(=O)(=O)c3ccc(Cl)cc3)ccc2O1`, “active”; under `Cc1ccc(S(=O)(=O)Nc2cccc3c2O[C@H](CN(C)S(=O)(=O)c2cccs2)[C@@H](C)CN([C@@H](C)CO)C3=O)cc1`, “inactive”.
